gsp agonist – activates gsp, the McCune-Albright syndrome mutation; AID 624287; gsp mutant cells, cAMP HTRF, 30 min; 340,000 compounds, 0.13% hits; Potency, µM (doses to about 76.9 µM), for the others: at the highest dose activation (cAMP increase), most hits filed as activators; active = well fitted activation curve with a large enough effect; inconclusive = small, poorly fitted or top-dose-only effect, or another doubt; inactive = no such curve, though single readings can be large or run the other way; cell line not stated here;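 also: phosphodiesterase inhibitor Ro 20-1724 added with compounds to block cAMP breakdown; potency is read from the fitted curve at half-maximal effect; nearly all actives have a fitted effect of over 60% in size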
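Cells in DMEM/10% FBS with G418 were pretreated with compounds in DMSO plus […] (300 uM stock) for 30 min at 37C. cAMP was measured by HTRF (cAMP-d2 plus anti-cAMP antibody-K) after 30 min at room temperature.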
Akt phos inh – inhibitors of Akt phosphorylation | Neuro2A IGF-stimulated pAkt S473 HTRF, 20 min; active compounds read low | activity change, % for hits at 50 µM | 360,000 compounds, 0.32% hits | AID 651550; in the data active = activity change below about -80%; inconclusive = mostly about -51% to -80%; also: % is scaled to controls: 0 for no effect and ±100 for the full control effect
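Neuro2A cells (4,500/well, DMEM with 0.5% FBS) were treated with compound at a single 50 µM final concentration, stimulated with 6 nM IGF for 20 min at 37 °C, and lysed. Phospho-Akt Ser473 was read by HTRF as 665/615 ratio ×10^4.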
ClpP mod – qHTS Assay for Activators of ClpP | ATP-dependent Clp protease proteolytic subunit (Bacillus subtilis (strain 168)), P80244 | purified B. subtilis ClpP, FRET peptide cleavage, 20 min | Potency, µM (doses to about 57.5 µM), inactives show top-dose activity change, negative = active | 340,000 compounds, 1.9% hits | AID 651965, 2013; active = well fitted falling curve with a large enough effect; inconclusive = small, poorly fitted or top-dose-only effect; inactive = no such curve, though single readings can be large or run the other way; also: potency is read from the fitted curve at half-maximal effect; the source files actives as falling curves though it sought activators and does not explain the sign; nearly all actives have a fitted effect of over 65% in size
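Purified B. subtilis ClpP, 10 microg/mL final in Tris/HCl pH8 with KCl, BSA, glycerol and Tween-20, cleaved an Abz/nitrotyrosine-quenched decapeptide. Fluorescence (ex 320, em 430) was read at 0 and 20 min at room temperature. Delta was normalized to 5.8 microM ADEP and DMSO/no-enzyme controls.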
gsp antag – antagonizes gsp, the McCune-Albright syndrome mutation; gsp-mutant cells, cAMP HTRF, 30 min; Potency, µM (doses to about 76.9 µM), for the others: top-dose activity change, negative = inhibition, usual class: inhibitors; 340,000 compounds, 0.4% hits; calls by dose curve; cell line not stated here;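 also: intracellular cAMP measured with PDE inhibitor Ro 20-1724 present during compound exposure; potency is read from the fitted curve at half-maximal effect; % is scaled to controls: 0 for no effect and ±100 for the full control effect; nearly all actives have a fitted effect of over 65% in size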
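Cells in G418 medium, seeded 16-24 h, 37C; buffer exchange to DPBS + 1 mM CaCl2, 0.5 mM MgCl2, 0.05% BSA; cpds in DMSO + […] (300 uM stock), 30 min 37C; HTRF cAMP detection.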
RXFP1 antagonist – RXFP1 (human) relaxin receptor antagonism. AID 1259400. HEK293-RXFP1, relaxin-stimulated cAMP HTRF, 30 min; active compounds read low. 350,000 compounds, 0.59% hits. activity change, negative = inhibition, % at 57.5 µM. Q9HBX9;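 active = activity change of -60% or lower, but not beyond a set lower limit; inconclusive = change between -60% and -40%, or beyond the set limit; inactive = change above -40%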; also: % is scaled to controls: 0 for no effect and ±100 for the full control effect
Target sequence (Q9HBX9 whole entry, looked up): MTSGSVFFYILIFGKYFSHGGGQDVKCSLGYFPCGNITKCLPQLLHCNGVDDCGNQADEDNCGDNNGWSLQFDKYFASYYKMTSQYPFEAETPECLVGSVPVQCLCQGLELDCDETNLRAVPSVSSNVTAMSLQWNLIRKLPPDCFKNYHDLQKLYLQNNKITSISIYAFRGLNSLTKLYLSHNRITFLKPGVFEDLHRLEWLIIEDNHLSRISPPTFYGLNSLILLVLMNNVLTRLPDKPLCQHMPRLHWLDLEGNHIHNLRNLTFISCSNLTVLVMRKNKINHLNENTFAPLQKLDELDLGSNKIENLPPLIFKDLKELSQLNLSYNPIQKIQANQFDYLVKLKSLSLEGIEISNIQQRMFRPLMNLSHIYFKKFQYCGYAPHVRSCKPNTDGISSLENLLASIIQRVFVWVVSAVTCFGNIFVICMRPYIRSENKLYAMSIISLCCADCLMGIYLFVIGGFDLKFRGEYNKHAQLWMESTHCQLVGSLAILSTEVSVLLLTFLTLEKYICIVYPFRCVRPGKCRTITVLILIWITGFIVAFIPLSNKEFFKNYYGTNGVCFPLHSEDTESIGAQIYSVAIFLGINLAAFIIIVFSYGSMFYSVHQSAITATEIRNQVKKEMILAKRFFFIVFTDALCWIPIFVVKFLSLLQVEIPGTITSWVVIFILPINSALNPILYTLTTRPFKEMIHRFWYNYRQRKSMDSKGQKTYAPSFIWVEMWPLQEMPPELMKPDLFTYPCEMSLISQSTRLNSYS
RXFP1 ag – RXFP1 (human) receptor agonism; Q9HBX9; HEK293T-RXFP1 cAMP TR-FRET, 30 min; response scale: percent of porcine relaxin response, buffer zero; Potency, µM (series often up to 57.5 µM), inactives show at the top dose activation, usual class: activators; 370,000 compounds, 0.3% hits; active = well fitted activation curve with a large enough effect; inconclusive = small, poorly fitted or top-dose-only effect; also: potency is read from the fitted curve at half-maximal effect; % is scaled to controls: 0 for no effect and ±100 for the full control effect; nearly all actives have a fitted effect of over 60% in size
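cAMP rise read by TR-FRET after 30 min, 37C compound exposure (up to 58 uM) in RXFP1-transfected HEK293 cells with Ro 20174 present. EC50 from Hill-equation fits, with 29 nM porcine relaxin as 100% and buffer as basal.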
Starred values were filed as active, the others as inactive; i = inactive; ? = inconclusive; . = no result given; [ ] = dose if it differs, or a comment. Sampled rows, rich in hits. Any-hit rate of the full collection: about 2.7%.

SMILES | gsp agonist | Akt phos inh | ClpP mod | gsp antag | RXFP1 antagonist | RXFP1 ag
CC1(C)S[C@@H]2C(C(=O)O)NC(=O)N2C1C(=O)O (some centres not stated) | . | . | -1% | . | . | .
CCN(CCC(=O)O)c1ccc(/C=C/c2ccnc3ccccc23)cc1 | . | . | -3% | . | . | .
Cc1cc(C)cc(OCC(=O)Nc2cccc(-c3nnc(-c4ccco4)o3)c2)c1 | ? | i | 32µM* | ? | -16 | 1%
CSc1nnc(-c2cc(-c3ccc(C)cc3)nc3ccccc23)o1 | -25% | i | 35µM* | -16% | 3 | 0%
CCCN1C(=O)c2ccccc2NC1c1ccc(OC)c(COc2cccc(C)c2C)c1 (configuration not stated) | . | . | 4% | . | . | .
COc1ccc(CNc2nc(-c3ccc(OC)c(OC)c3)cc(C(F)(F)F)n2)cc1 | . | . | 4% | . | . | 4%
CN(CCCc1cnc[nH]1)C(=S)NCCCN(Cc1ccc(Cl)cc1)c1ccc(Br)cn1 | . | . | -23% | . | . | .
NC(=O)c1c(NC(=O)c2ccccc2)sc2c1CCc1ccccc1-2 | 14% | i | 32µM* | -6% | 9 | 8%
CC(=NC1CCCC1)c1c(C)[nH]n(-c2nc3ccccc3s2)c1=O | 2% | -116%* | -1% | -11% | 7 | 2%
Cc1ccc(CNc2nc3c([nH]2)c(=O)n(C)c(=O)n3C)cc1 | ? | i | 20µM* | 1% | 4 | 1%
COc1ccc(-n2cnnc2SCC(=O)N2CCN(c3ccccc3)CC2)cc1 | 22% | -108%* | ? | -3% | -26 | 1%
COc1ccc(C(=O)NNC(=O)c2ccccn2)cc1 | 11% | i | 1% | -6% | 12 | 0%
N#C/C(=N\Nc1ccc(Cl)cc1)C(=O)c1ccccc1 | -3%[15.4 µM] | i | -1% | 28µM* | -16 | -1%
COCCNCCOc1ccc(C)cc1[N+](=O)[O-] | -5% | i | . | 50µM* | 10 | -5%
Cc1csc(C(C#N)C(=O)c2cc3ccccc3o2)n1 (configuration not stated) | 10% | i | -1% | 25µM* | -18 | 0%
CCOC(=O)N1CCN(c2nc(-c3ccc(F)cc3)cs2)CC1 | -35% | i | 0% | 32µM* | -12 | -1%
O=C(O)c1ccc2c3c(cccc13)C(=O)N(c1ccccc1)C2=O | 31% | i | . | 1% | -5 | 5%
COC(=O)C1=C(C)NC(C)=C(C(=O)OC)C1C1CC=CCC1 (configuration not stated) | 0% | -130%* | -3% | -3% | 2 | 0%
COc1cccc(NC(=O)COC(=O)/C=C/c2ccc(Cl)cc2Cl)c1 | -2% | i | 3% | 3% | -17 | 3%
CN(CCNC(=O)c1c[nH]c2c1ccc1ccccc12)CCNC(=O)c1c[nH]c2c1ccc1ccccc12 | -3% | i | 28µM* | 4% | -11 | .
CCc1ccc(C(=O)C[N+]2(C)CCOCC2)cc1 | . | . | -1% | . | . | .
CN(Cc1ccccc1)C(=O)COC(=O)C1CCN(S(=O)(=O)c2ccc(Cl)c(C(F)(F)F)c2)CC1 | 5%[15.4 µM] | i | . | -4% | -96* | 0%
C=CCNC(=O)/C(C#N)=C/c1ccc(OS(=O)(=O)c2ccc(C)cc2)c(OC)c1 | -1% | i | -16% | 6% | -61* | 3%
COc1cccc(C(=O)Nc2nc3ccccc3s2)c1 | -22% | i | -4% | -4% | 1 | -1%
CCN(CC)c1ccc(/C=N/NC(=O)c2c[nH]c3ccccc23)cc1 | -3% | i | 32µM* | 1% | 0 | 1%
SMILES | gsp agonist | Akt phos inh | ClpP mod | gsp antag | RXFP1 antagonist | RXFP1 ag
CC1(C)CC(=O)C=C(c2n[nH]nc2-c2ccccc2)C1 | -42% | i | 0% | . | 7 | .
CCOc1ccc(-c2nc(C#N)c(NCC(C)C)o2)cc1 | 3% | . | 40µM* | -6% | -18 | 3%
COC(=O)C1(C(=O)OC)C/C=C\CN(S(=O)(=O)c2ccccc2[N+](=O)[O-])CC1 | . | i | 2% | . | . | .
COc1ccc(C(=O)NCCN2CCCC2)cc1 | 1%[15.4 µM] | i | 0% | 7% | 4 | 1%
Cc1ccc(C)c(N2CCN(C(=O)Nc3ccc4c(c3)N(C)C(=O)CS4)CC2)c1 | 16% | i | 1% | 40µM* | -15 | 5%
Brc1c(CSc2nc3ccccc3s2)nc2ncccn12 | 19% | i | 28µM* | ? | -1 | 7%
CCN(CC)C(=O)Cn1cc(C(=O)C(=O)N(CC)C2CCCCC2)c2ccccc21 | -51% | i | 0% | -1% | -5 | -2%
COc1ccc(S(=O)(=O)N(C)C)cc1NC(=O)CSc1nncs1 | 44%[15.4 µM] | i | 0% | 19% | 8 | 18µM*
CCC(NC(=O)Nc1nccs1)(C(F)(F)F)C(F)(F)F | 12% | i | -2% | 9% | -3 | 0%
Cc1nn(CCc2nn[nH]n2)c2nc(C(F)(F)F)cc(C(F)(F)F)c12 | -3% | i | 10µM* | -6% | -14 | 1%
COc1ccc(NC(=O)NCCn2nnc3cc(S(=O)(=O)N(C)C)ccc32)cc1 | . | . | 0% | . | . | 2%
Cc1nn(CCO)c2nc(-c3cccs3)cc(C(F)(F)F)c12 | 2%[15.4 µM] | i | -6% | 2% | -9 | -1%
Cc1cccc(C2Nc3ccccc3C(=O)N2CCc2ccccc2)n1 (configuration not stated) | -16% | i | 18µM* | -16% | 7 | 2%
COC(=O)c1cc(CNC(=O)Cc2ccsc2)ccc1OC | -7% | i | . | 6% | 1 | 1%
Cc1ccc(NC2=C(Cl)C(=O)OC2NC(=O)c2ccccc2)cc1 (configuration not stated) | -36% | i | -1% | -3% | -8 | 1%
C[C@H](CO)N1C[C@H](C)[C@H](CN(C)S(=O)(=O)c2ccc(Cl)cc2)OCc2cnnn2CCCC1=O | -36% | i | -3% | . | -2 | .
COc1ccc(Cl)cc1-n1c(C)cc(C=O)c1C | 14% | i | 32µM* | 0% | 3 | 1%
Cc1cccc(Cc2c(C)nc3c(C(=O)N4CCN(Cc5ccc6c(c5)OCO6)CC4)cnn3c2C)c1 | 2% | -83%* | 22µM* | -10% | -2 | 3%

High-throughput results (PubChem BioAssay)
